Sampled rows, rich in hits. Any-hit rate of the full collection: about 7.5%.
Rab9 promoter act: Rab9 promoter activation; Huh7 Rab9 promoter-luciferase reporter, luminescence, 24 h; AID 485297; actives 2.8% (n = 320,000); Potency, µM (top dose mostly 9.22 µM), for the others: at the top dose activation, negative = inhibition, hits mostly activators; further: % of control where 0% means no effect; nearly all actives have a fitted effect of over 60% in size
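Promoter activation is measured as luciferase luminescence in Huh7 cells stably transfected with a Rab9 promoter–luciferase construct, following 24 h compound exposure at 37 °C and 10 min reagent incubation at ambient temperature.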
KinaseGlo FLuc: counter-screen: inhibitors of Kinase-Glo firefly luciferase. Q27757. Kinase-Glo luciferase, ATP luminescence, 8 min. Potency, µM (series often up to 38.3 µM), inactives show at the highest dose activity change, negative = inhibition, usual class: inhibitors. actives 0.28% (n = 200,000). AID 1379; further: on the % scale 0 is the no-effect control and ±100 the full control effect; nearly all actives have a fitted effect of over 60% in size
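Kinase-Glo luciferase light output from ATP and luciferin was measured with 10 uM ATP, within the enzyme's linear range. Buffer: 50 mM imidazole pH 7.2, 50 mM KCl, 7 mM MgCl2, 0.01% Tween 20, 0.05% BSA; luminescence read after 8 min at ambient temperature.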
NPC1 prom act: activates the NPC1 promoter | Huh7 NPC1 promoter luciferase reporter, 24 h | Potency, µM (titrated, usually from 9.22 µM), inactives show at the top dose activation, usual class: activators | actives 2.4% (n = 320,000); further: % of control where 0% means no effect; nearly all actives have a fitted effect of over 60% in size
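Luminescence from an NPC1 promoter-driven luciferase reporter in stably transfected Huh7 cells was measured after 24 h compound treatment at 37 °C, followed by 10 min ambient incubation with luciferase detection reagent.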
ELG1 genotoxic: induces genotoxicity in HEK293T cells with luciferase-tagged ELG1. Potency, µM (top dose mostly 46 µM), inactives show at the top dose activity change, positive = activation, most hits filed as activators. AID 504466. HEK293T ELG1-luciferase reporter, luminescence, 16 h. actives 1.3% (n = 330,000); further: % of control where 0% means no effect; nearly all actives have a fitted effect of over 60% in size
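After overnight (16 hr) compound treatment at 37 °C, ELG1-luciferase HEK293T cells were lysed with ONE-Glo; luminescence quantified 30 min later at room temperature.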
SMN2 splice up: enhancers of SMN2 splice variant expression | actives 2.8% (n = 210,000) | HEK293 SMN2-luciferase splicing reporter, luminescence, 30-36 h | Potency, µM (highest dose often 46.1 µM), inactives show at the highest dose activity change, positive = activation, usual class: activators; further: % of control where 0% means no effect; nearly all actives have a fitted effect of over 55% in size
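qHTS luciferase splicing reporter: luminescence rises when SMN2 exon 7 is included in transfected HEK293 cells. Compound exposure lasted 30-36 h at 37C, with 4.5 mM final sodium butyrate as control, followed by a ONE-Glo read.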
FLuc counter: firefly luciferase modulation, counter-screen for miR-21 project. P08659. purified FLuc, Km substrates, luminescence inhibition. Potency, µM (series often up to 57.5 µM), inactives show at the highest dose activity change, negative = inhibition, most hits filed as inhibitors. actives 6.9% (n = 360,000). AID 588342;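 further: plate controls were vehicle for no effect and reference inhibitor for full effect; nearly all actives have a fitted effect of over 55% in size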
Target sequence (P08659 whole entry, looked up): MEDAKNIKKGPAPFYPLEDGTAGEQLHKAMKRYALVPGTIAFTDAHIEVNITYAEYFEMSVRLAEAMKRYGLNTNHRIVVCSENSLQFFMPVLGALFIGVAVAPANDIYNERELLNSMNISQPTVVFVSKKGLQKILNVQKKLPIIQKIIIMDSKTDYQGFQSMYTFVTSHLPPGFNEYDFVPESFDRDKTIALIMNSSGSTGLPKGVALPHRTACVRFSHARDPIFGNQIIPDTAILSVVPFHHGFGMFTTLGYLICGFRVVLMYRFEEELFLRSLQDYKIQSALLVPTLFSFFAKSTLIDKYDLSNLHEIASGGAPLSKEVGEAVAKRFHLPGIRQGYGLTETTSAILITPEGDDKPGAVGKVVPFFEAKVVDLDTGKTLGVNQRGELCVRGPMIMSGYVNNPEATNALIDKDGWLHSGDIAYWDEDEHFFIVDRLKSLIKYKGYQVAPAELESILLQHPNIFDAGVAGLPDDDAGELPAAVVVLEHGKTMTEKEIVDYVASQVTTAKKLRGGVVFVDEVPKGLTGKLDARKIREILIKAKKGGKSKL
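Purified P. pyralis luciferase, 10 nM final, with Km-level 10 uM D-luciferin and 10 uM ATP in 50 mM Tris acetate pH 7.5, 10 mM Mg acetate, 0.01% Tween-20, 0.05% BSA; 6-point qHTS titration about 60 µM downward; luminescence read.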
* hit, by the source's call; ? = inconclusive; . = no result shown; [ ] = another dose, or the depositor's remark. The call rests on the fitted dose curve; in most records, active means well fitted curve in the direction sought with a large enough effect; inconclusive means small, poorly fitted or top-dose-only effect, or another doubt; inactive means no such curve, though single readings can be large; an effect the other way counts as inactive or inconclusive. Potency means the concentration at half of the fitted maximal effect.

SMILES	Rab9 promoter act	KinaseGlo FLuc	NPC1 prom act	ELG1 genotoxic	SMN2 splice up	FLuc counter
Cc1ccc(C(=O)Nc2cccc(-c3ccc(N4CCOCC4)nn3)c2)cc1C	2.82µM*	.	?	?	.	2.13µM*
CCOC(=O)C1=C(COC(=O)/C=C/c2cccc(OC)c2)NC(=O)NC1C (stereo not drawn)	-0.7%	.	4.3%	-16.7%	.	-2.1%
Cc1cc(C(=O)O)ccc1-n1c(C)cc(C=C2C(=O)c3ccccc3C2=O)c1C	9.5%	.	1.3%	7.8%	.	?
O=C(CCC(=O)N1CCN(c2ccc(F)cc2)CC1)N1CCN(c2ccc(F)cc2)CC1	-1.8%	.	-4.2%	-8.2%	.	3.8%
CCOC(=O)c1sc(NC(=O)c2cc3ccccc3o2)nc1C	-17.0%	-4.4%	-42.1%	14.0%	11.2µM*	2.39µM*
O=C(O)Cn1ncc2ccccc2c1=O	-4.0%	-1.7%	-1.4%	2.3%	.	-1.5%
Cc1ccc2cc(CN(CCN(C)C)C(=O)Nc3ccc(Cl)cc3)c(=O)[nH]c2c1	2.4%	0.5%	-0.1%	-0.8%	.	10.7µM*
CC1CCC/C(=C\Nc2ccc3c(c2)OCO3)C1=O (stereo not drawn)	?	-19.5%	?	10.3µM*	?	8.49µM*
COc1cccc(/C=N/NC(=O)Cn2nc(C)c([N+](=O)[O-])c2C)c1O	-14.8%	.	-18.6%	11.7%	.	0.7%
COc1ccc(-c2cc3nc4ccccc4n3c(N)c2C#N)cc1	2µM*	.	1.78µM*	13.8%	.	?
Cc1cccc(-c2nc(CSc3nncn4c3cc3oc(C)cc34)c(C)o2)c1	.	.	.	.	.	0.1%
CCc1ccc(NC(=O)c2cc(C(C)C)on2)cc1	0.631µM*	-16.6%	0.891µM*	?	1.41µM*	1.9µM*
CC(=O)c1ccc(NC(=S)N2CCCC(CO)C2)cc1 (stereo not drawn)	?	4.1%	?	?	15.8µM*	8.49µM*
O=C(CCN1C(=O)S/C(=C\C=C\c2ccccc2)C1=O)Nc1ccc(O)cc1	3.55µM*	.	3.55µM*	13µM*	.	?
O=C(NCc1cccnc1)C(C(=O)c1ccc(F)cc1)n1ccccc1=O (stereo not drawn)	16.4%	-0.5%	2.0%	18.4µM*	6.5%	-1.8%
CCOc1ccc(CCNC(=O)c2ccc3nc(N4CCC(C)CC4)sc3c2)cc1OCC	.	.	.	.	-13.8%	-12.5%
CCCN(/C=N/c1sc2c(c1C#N)CCCCC2)CCC	14.6%	-1.8%	25.8%	1.4%	6.8%	19µM*
CC(C)(C)c1ccc(C(=O)NCCCNC(=O)c2ccccn2)cc1	-3.4%	.	-4.8%	1.4%	.	16.9µM*
COc1ccc(/C(N)=N/OC(=O)CCCc2ccccc2)cc1OC	-6.7%	-3.8%	-1.1%	-1.2%	13.4%	?
O=C1C=C(c2ccc3[nH]ccc3c2)C[C@@H](c2ccc(Cl)cc2)C1	-7.2%	.	-1.6%	-2.5%	.	-13.4%
CC(=O)Nc1ccc(OC(=O)CC2SC(=O)NC2=O)cc1 (stereo not drawn)	-1.4%	1.4%	0.8%	1.4%	4.4%	-4.1%
Cc1cc(C)c(C#N)c(SCc2ccc(F)cc2)n1	?	-1.6%	-8.8%	-3.3%	-3.6%	-3.9%
O=C(COc1ccccc1)NCCSCc1ccccc1Cl	6.5%	0.9%	19.7%	16.7%	.	26.9µM*
COc1ccc(C(=O)Nc2ccccc2C(=O)NC(Cc2ccc(O)cc2)C(=O)NNC(=O)c2ccc(C)cc2)cc1 (stereo not drawn)	-12.5%	-1.8%	-2.9%	?	-1.1%	9.53µM*
Cc1cnc(NC(=O)c2cc3ccccc3o2)s1	?	-11.1%	1.41µM*	?	2.24µM*	0.536µM*
SMILES	Rab9 promoter act	KinaseGlo FLuc	NPC1 prom act	ELG1 genotoxic	SMN2 splice up	FLuc counter
Cc1cccnc1NC(=S)Nc1ncccc1C	0.708µM*	.	1.26µM*	?	.	13.5µM*
CCOC(=O)C1(Cc2cccc(OC)c2)CCCN(Cc2cc(OC)c(O)c(OC)c2)C1 (stereo not drawn)	7.0%	.	3.8%	-3.9%	.	-2.5%
CCc1ccc(CN(C(=O)c2cc3ccccc3oc2=O)C2CCS(=O)(=O)C2)cc1 (stereo not drawn)	3.98µM*	-11.9%	2.82µM*	?	17.8µM*	19µM*
c1ccc(CSc2nnc(-c3c[nH]c4ccccc34)o2)cc1	?	-1.1%	?	?	?	8.49µM*
CCc1ccc(NC(=O)Cn2nnc(-c3ccccc3N)n2)cc1	.	.	.	.	.	-1.2%
CCOc1ccc(C(=O)Nc2ccc(S(=O)(=O)N3CCOCC3)cc2)cc1OCC	0.7%	-5.3%	15.2%	3.1%	-5.8%	0.0%
Cn1c(=S)oc2ccccc21	-6.1%	.	-4.3%	-3.1%	.	-2.2%
CN1CCN(C(=O)COCc2cc(-c3ccc4c(c3)OCO4)on2)CC1	13.8%	.	1.9%	9.0%	.	-18.4%
CC1(C)CC(=O)c2sc(NC(=O)c3ccco3)nc2C1	27.8%	-14.4%	?	20.6µM*	?	6.01µM*
CC(=O)Nc1ccc(SCC(=O)c2cc(C)n(-c3ccccc3)c2C)cc1	3.55µM*	2.3%	?	?	-19.9%	5.36µM*
Cc1cc(C)c2nc(NNC(=O)c3ccc(S(=O)(=O)N4CCc5ccccc5C4)cc3)sc2c1	-13.0%	1.2%	-1.9%	?	-115.9%	1.9%
O=C(N/N=C/c1cc(Cl)cc([N+](=O)[O-])c1O)c1ccc2c(c1)OCO2	-4.0%	.	-15.0%	19.4%	.	10.7µM*
Cc1cc(NC(=O)COC(=O)c2ccccc2Cl)no1	.	.	.	-2.2%	.	.
COc1ccc(C)cc1NC(=O)Nc1ccc(C(=O)N2CCCC2)cc1	29.5%	.	22.6%	18.3%	.	13.5µM*
Cc1ccc(CSc2ccc(-c3ccco3)nn2)cc1	2.82µM*	-13.8%	3.55µM*	?	11.2µM*	4.78µM*
CC(=O)N/C(=C\c1ccccc1)C(=O)OCc1ccc(F)cc1	1.8%	.	11.4%	-1.8%	.	0.1%
CC1Sc2ccc(S(=O)(=O)CCC(=O)NCc3ccc(Cl)cc3)cc2NC1=O (stereo not drawn)	-2.1%	.	4.9%	-7.4%	.	1.9%
CN1CCc2cc(NC(=O)Nc3cccnc3)ccc21	?	-2.4%	9.2µM*	.	?	.
O=C1CN(C(=O)COC(=O)c2cccc(OCc3ccccc3)c2)c2ccccc2N1	14.1%	-5.0%	10.9%	1.3%	?	-19.4%
CC(=O)c1ccc(NC(=O)Nc2cccnc2)cc1	?	.	2.51µM*	20.6µM*	.	?
Cc1nc2ccccc2oc1=O	.	1.4%	.	.	10.4%	.
Cc1cc(C)cc(C(=O)Nc2nnc(SCC(=O)N3CCCc4ccccc43)s2)c1	0.7%	4.9%	-1.7%	2.2%	3.0%	?
O=C(O)COc1ccc(/C=C/c2nc3ccc([N+](=O)[O-])cc3s2)cc1	3.8%	.	7.3%	2.7%	.	4.78µM*
CCOc1ccc(N(C)S(=O)(=O)c2c[nH]c(C(=O)OC)c2)cc1	-0.2%	.	-1.9%	-0.2%	.	-0.9%

Assay outcomes deposited in PubChem BioAssay by National Center for Advancing Translational Sciences (NCATS).
